Assay results as given in PubChem BioAssay (Tox21).
“And” between values parts separate entries of the source, which are not always exact repeats. Identical values can stand only once. Results filed as inconclusive are left out. Where a call stands in place of a potency, no number is given. More than one record can exist for a structure, and the calls need not agree. The source made the active and inactive calls. Unless noted, the call rests on the fitted dose curve; in most records, active means well fitted curve in the direction sought with a large enough effect in the repeat runs; inconclusive means weak or mixed curves; inactive means no such curve, though single readings can be large; an effect the other way counts as inactive or inconclusive.

Tests used:
[1] = target: Progesterone receptor (Homo sapiens) (UniProt P06401); test: qHTS assay to identify small molecule agonists of the progesterone receptor (PR) signaling pathway (AID 1346784; calls by dose curve; further: nearly all actives have a fitted effect of over 30% in size)
Sequence of Progesterone receptor (Homo sapiens) (P06401 whole entry, looked up): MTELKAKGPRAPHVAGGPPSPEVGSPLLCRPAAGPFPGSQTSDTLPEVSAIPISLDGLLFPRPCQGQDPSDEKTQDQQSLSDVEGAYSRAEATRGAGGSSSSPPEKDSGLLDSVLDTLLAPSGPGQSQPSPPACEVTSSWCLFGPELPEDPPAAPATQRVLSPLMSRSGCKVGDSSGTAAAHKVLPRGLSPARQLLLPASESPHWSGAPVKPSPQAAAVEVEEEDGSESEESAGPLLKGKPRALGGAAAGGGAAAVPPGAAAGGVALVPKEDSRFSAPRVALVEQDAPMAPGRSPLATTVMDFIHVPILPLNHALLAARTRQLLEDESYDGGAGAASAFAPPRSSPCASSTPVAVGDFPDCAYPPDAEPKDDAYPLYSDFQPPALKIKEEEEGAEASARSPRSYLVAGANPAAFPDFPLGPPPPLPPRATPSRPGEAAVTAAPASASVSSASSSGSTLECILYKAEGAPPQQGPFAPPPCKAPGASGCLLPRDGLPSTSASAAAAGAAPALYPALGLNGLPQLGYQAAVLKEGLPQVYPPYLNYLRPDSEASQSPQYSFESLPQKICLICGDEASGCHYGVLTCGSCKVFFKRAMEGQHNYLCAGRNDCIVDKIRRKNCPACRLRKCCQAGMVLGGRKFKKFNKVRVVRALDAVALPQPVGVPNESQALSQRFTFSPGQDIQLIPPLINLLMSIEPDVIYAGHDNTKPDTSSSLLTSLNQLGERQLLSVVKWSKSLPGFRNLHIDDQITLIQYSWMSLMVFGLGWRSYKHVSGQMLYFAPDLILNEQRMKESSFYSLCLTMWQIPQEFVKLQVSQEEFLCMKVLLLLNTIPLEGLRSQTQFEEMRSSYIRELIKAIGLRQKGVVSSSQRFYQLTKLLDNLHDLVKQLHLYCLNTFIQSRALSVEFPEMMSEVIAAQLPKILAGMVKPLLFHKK
How it was run: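 Beta-lactamase reporter read-out: after 16 hr compound treatment at 37C and a further 2 hr at room temperature with LiveBLAzer B/G FRET substrate, fluorescence was measured in PR-UAS-bla HEK 293T cells grown in 2% charcoal-stripped serum.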

[2] = target: Progesterone receptor (Homo sapiens) (UniProt P06401); test: qHTS assay to identify small molecule antagonists of the progesterone receptor (PR) signaling pathway (AID 1346795; active means well fitted inhibition curve with a large enough effect in the signal ratio in the repeat runs, not every such curve was filed as active; the % refers to the signal ratio)
How it was run: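 Read-out is fluorescence from the LiveBLAzer B/G FRET substrate, cleaved by a UAS-controlled beta-lactamase in PR-UAS-bla HEK293T cells after 16 hr exposure to compound plus 1 nM promegestone (final), followed by 2 hr at room temperature.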

[3] = qHTS assay to identify small molecule antagonists of the progesterone receptor (PR) signaling pathway - cell viability counter screen (AID 1346798);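 further: HEK293T PR-UAS-bla cells stimulated with the agonist R5020; series mostly up to about 92 µM; nearly all actives have a fitted effect of over 50% in size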
How it was run: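 HEK293T PR-UAS-bla, 2% charcoal-stripped FBS; 4 hr pre-plate; cpd + R5020, 16 h 37C; LiveBLAzer read first; then CellTiter-Glo 30 min RT, luminescence.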

[4] = qHTS assay to identify small molecule agonists of the progesterone receptor (PR) signaling pathway - cell viability counter screen (AID 1346799; calls by dose curve; further: nearly all actives have a fitted effect of over 45% in size)
How it was run: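 Luminescence from CellTiter-Glo, added after the beta-lactamase FRET read in the same wells, gave cytotoxicity in PR-UAS-bla HEK293T cells treated with compounds for 16 hr at 37C.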

[5] = qHTS assay to identify small molecule antagonists of the TGF-beta/Smad signaling pathway - cell viability counter screen (AID 1346824); further: nearly all actives have a fitted effect of over 50% in size
How it was run: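 Cytotoxicity counter-screen run in the same wells as the beta-lactamase Smad reporter read: CellTiter-Glo luminescence after 30 min at room temperature. HEK 293T SBE-bla cells had 5 hr compound exposure at 37 C with TGF-beta1 (0.25 ng/mL stock).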

[6] = qHTS assay to identify small molecule agonists of the TGF-beta/Smad signaling pathway - cell viability counter screen (AID 1346829); further: top concentration of the series differs between compounds; nearly all actives have a fitted effect of over 45% in size
How it was run: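 Same-well cytotoxicity: CellTiter-Glo added after the 2 hr room-temperature beta-lactamase substrate step, luminescence measured 30 min later; cells had 5 hr of compound at 37 C.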

[7] = qHTS assay to identify small molecule agonists of the TGF-beta/Smad signaling pathway (AID 1346859; active means well fitted activation curve with a large enough effect in the signal ratio in the repeat runs, not every such curve was filed as active; the % refers to the signal ratio; further: series mostly up to about 77 µM)
How it was run: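 SBE-bla HEK 293T, 4,000 cells/well, plated o/n; cpd in DMSO, 5 hr, 37 C/5% CO2; B/G FRET substrate 2 hr RT; ex 405, em 460/530 nm.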

[8] = target: Thyrotropin-releasing hormone receptor (Homo sapiens) (UniProt P34981); test: qHTS assay to identify small molecule antagonists of the thyrotropin-releasing hormone receptor (TRHR) signaling pathway (AID 1346877; active means well fitted inhibition curve with a large enough effect in the repeat runs, not every such curve was filed as active; further: series mostly up to about 51 µM)
Sequence of Thyrotropin-releasing hormone receptor (Homo sapiens) (P34981 whole entry, looked up): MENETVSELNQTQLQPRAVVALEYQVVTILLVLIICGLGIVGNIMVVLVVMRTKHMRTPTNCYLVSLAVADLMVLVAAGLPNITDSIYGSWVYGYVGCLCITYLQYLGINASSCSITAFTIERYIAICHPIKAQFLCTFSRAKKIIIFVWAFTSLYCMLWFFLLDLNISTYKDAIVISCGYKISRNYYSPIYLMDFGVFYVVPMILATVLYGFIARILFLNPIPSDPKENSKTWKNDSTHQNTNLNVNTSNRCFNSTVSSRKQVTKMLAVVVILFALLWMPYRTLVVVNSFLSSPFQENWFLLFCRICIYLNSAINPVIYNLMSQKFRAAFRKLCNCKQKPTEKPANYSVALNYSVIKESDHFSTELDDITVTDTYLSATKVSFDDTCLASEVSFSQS
How it was run: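 TRHR-expressing HEK293 cells were seeded, cultured 18 h at 37 °C, then loaded with calcium dye for 2 h. Compounds were pre-incubated 5 min at room temperature before 1 nM TRH (final) was added, and kinetic fluorescence was recorded for 3 min.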

[9] = target: Thyrotropin-releasing hormone receptor (Homo sapiens) (UniProt P34981); test: qHTS assay to identify small molecule agonists of the thyrotropin-releasing hormone receptor (TRHR) signaling pathway (AID 1346891; calls by dose curve; further: series mostly up to about 58 µM)
How it was run: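 Intracellular calcium rise, read as fluorescence every second for 3 min, served as the agonist signal in dye-loaded HEK293 cells expressing TRHR; each compound ran at 15 concentrations in triplicate.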

[10] = Human pregnane X receptor (PXR) small molecule agonists, qHTS cell viability counter screen (AID 1346977); further: nearly all actives have a fitted effect of over 50% in size
How it was run: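 PXR-Luc HepG2, 2,000 cells/well, 5% charcoal-stripped FBS; 5hr settle; cpd 24hr, 37C/5% CO2; CellTiter-Fluor at 23hr, read 1hr later (fluorescence).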

[11] = Caspase-3/7 induction in HepG2 cells by small molecules, qHTS assay (AID 1346978); further: nearly all actives have a fitted effect of over 15% in size
How it was run: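 Caspase-3/7 induction was measured by Caspase-Glo 3/7 luminescence (30 min, room temperature) after a 17 hr compound exposure of wild-type HepG2 cells seeded at 2,000 per well and pre-incubated 5 hr.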

[12] = Caspase-3/7 induction in CHO-K1 cells by small molecules, qHTS cell viability counter screen (AID 1346979); further: nearly all actives have a fitted effect of over 35% in size; further: potency means the concentration at half of the fitted maximal effect
How it was run: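 Cells (CHO-K1, wild type) are plated at 1,500 per well and incubated 5hr. Test compounds in DMSO are then pinned in, followed by 16hr at 37C and 5% CO2. Viability is read by CellTiter-Fluor fluorescence after 1hr.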

[13] = Caspase-3/7 induction in CHO-K1 cells by small molecules, qHTS assay (AID 1346980); further: nearly all actives have a fitted effect of over 15% in size
How it was run: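 Luminescent Caspase-Glo 3/7 read (30min, room temperature) quantified apoptosis induction. Cells were wild-type CHO-K1, treated with compound for 17hr at 37 C and 5% CO2.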

[14] = Caspase-3/7 induction in HepG2 cells by small molecules, qHTS cell viability counter screen (AID 1346981); further: series mostly up to about 92 µM; nearly all actives have a fitted effect of over 30% in size
How it was run: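 Wild-type HepG2 cells (2,000/well) were allowed to settle for 5 hr at 37 C, 5% CO2, then dosed with compounds in DMSO by pin transfer. After 16 hr at 37 C, CellTiter-Fluor was added and fluorescence read 1 hr later.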

[15] = target: Nuclear receptor subfamily 1 group I member 2 (Homo sapiens) (UniProt O75469); test: Human pregnane X receptor (PXR) small molecule agonists, qHTS assay (AID 1346982); further: nearly all actives have a fitted effect of over 35% in size; further: potency means the concentration at half of the fitted maximal effect
Sequence of Nuclear receptor subfamily 1 group I member 2 (Homo sapiens) (O75469 whole entry, looked up): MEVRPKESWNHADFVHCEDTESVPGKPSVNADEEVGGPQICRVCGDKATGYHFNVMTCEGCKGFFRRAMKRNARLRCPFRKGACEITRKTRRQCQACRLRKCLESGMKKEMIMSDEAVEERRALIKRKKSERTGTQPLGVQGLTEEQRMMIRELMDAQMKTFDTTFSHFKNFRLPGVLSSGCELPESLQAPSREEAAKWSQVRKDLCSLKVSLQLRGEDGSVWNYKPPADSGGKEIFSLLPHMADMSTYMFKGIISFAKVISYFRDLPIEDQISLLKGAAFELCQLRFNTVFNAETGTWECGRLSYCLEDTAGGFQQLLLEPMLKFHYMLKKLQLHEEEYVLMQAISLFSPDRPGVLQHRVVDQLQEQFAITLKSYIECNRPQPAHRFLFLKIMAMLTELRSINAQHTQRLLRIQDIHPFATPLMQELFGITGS
How it was run: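 PXR-Luc HepG2 cells (CYP3A4 promoter-driven luciferase) were seeded in medium with 5% charcoal-stripped FBS, left 5 hr at 37 C, then exposed to compounds in DMSO for 24 hr. Luminescence was read after ONE-Glo addition.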

[16] = target: Cytochrome P450 2D6 (Homo sapiens) (UniProt P10635); test: Cytochrome P450 Family 2 Subfamily D Member 6 (CYP2D6) small molecule antagonists: luciferase reporter qHTS assay (AID 1671196); further: nearly all actives have a fitted effect of over 50% in size; further: potency means the concentration at half of the fitted maximal effect
Sequence of Cytochrome P450 2D6 (Homo sapiens) (P10635 whole entry, looked up): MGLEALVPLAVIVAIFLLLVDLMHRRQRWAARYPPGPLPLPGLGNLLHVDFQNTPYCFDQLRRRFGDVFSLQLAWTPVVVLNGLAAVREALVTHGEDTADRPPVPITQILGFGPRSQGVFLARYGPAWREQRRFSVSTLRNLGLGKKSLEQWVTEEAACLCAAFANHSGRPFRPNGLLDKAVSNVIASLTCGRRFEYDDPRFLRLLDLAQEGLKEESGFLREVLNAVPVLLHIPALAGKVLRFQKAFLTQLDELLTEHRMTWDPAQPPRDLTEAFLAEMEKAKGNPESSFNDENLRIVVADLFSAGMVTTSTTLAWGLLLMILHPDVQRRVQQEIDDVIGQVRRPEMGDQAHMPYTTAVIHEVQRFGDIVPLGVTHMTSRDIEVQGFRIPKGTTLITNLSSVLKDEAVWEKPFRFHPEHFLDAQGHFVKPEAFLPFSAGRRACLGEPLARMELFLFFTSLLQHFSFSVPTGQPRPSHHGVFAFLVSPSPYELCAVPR
How it was run: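 CYP2D6 enzyme–substrate mix was held with compound for 10 min at room temperature, then NADPH regeneration solution was added and the reaction ran 1 h at room temperature. Luciferin product was detected by luminescence after 20 min with detection reagent.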

[17] = target: Cytochrome P450 2C19 (Homo sapiens) (UniProt P33261); test: Cytochrome P450 Family 2 Subfamily C Member 19 (CYP2C19) small molecule antagonists: luciferase reporter qHTS assay (AID 1671197); further: nearly all actives have a fitted effect of over 65% in size; further: potency means the concentration at half of the fitted maximal effect
Sequence of Cytochrome P450 2C19 (Homo sapiens) (P33261 whole entry, looked up): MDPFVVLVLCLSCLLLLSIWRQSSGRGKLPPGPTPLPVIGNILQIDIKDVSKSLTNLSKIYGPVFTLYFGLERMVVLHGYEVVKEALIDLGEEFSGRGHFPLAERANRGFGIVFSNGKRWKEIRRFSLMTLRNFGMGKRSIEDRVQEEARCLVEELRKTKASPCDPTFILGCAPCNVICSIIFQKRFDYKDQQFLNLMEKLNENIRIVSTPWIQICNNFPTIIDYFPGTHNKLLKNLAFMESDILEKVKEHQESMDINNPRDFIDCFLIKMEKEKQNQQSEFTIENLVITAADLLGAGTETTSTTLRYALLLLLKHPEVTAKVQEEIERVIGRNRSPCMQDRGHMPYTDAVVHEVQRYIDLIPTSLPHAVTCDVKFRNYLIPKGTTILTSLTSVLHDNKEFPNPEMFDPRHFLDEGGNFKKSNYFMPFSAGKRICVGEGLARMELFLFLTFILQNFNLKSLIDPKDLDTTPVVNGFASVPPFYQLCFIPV
How it was run: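 Quantitative high-throughput screen of the Tox21 library using CYP2C19 with proluciferin substrate. Reaction: NADPH regeneration, 37C, 1 h, after 10 min compound preincubation at room temperature. Readout: luminescence.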

[18] = target: Cytochrome P450 2C9 (Homo sapiens) (UniProt P11712); test: Cytochrome P450 Family 2 Subfamily C Member 9 (CYP2C9) small molecule antagonists: luciferase reporter qHTS assay (AID 1671198); further: nearly all actives have a fitted effect of over 50% in size; further: potency means the concentration at half of the fitted maximal effect
Sequence of Cytochrome P450 2C9 (Homo sapiens) (P11712 whole entry, looked up): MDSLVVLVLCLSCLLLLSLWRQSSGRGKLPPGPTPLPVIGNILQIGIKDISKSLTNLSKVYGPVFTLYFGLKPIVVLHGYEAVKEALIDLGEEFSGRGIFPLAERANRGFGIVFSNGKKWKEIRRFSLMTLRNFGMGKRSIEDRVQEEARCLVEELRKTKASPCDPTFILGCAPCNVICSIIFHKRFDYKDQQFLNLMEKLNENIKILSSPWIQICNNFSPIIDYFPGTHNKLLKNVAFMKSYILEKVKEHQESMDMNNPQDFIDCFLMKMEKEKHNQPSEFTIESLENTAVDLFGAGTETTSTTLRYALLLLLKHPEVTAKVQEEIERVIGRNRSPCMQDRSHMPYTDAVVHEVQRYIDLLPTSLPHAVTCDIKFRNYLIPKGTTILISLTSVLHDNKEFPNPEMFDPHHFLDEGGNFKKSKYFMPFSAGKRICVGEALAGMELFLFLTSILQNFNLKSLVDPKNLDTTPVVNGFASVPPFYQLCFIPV
How it was run: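 Enzyme-substrate mix preincubated with compound 10 min at room temperature; reaction started with NADPH regeneration solution, 1 h 37C. Luminescent luciferin product read after 20 min detection reagent.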

[19] = target: Nuclear receptor subfamily 1 group I member 2 (Rattus norvegicus) (UniProt Q9R1A7); test: Rat pregnane X receptor (rPXR) activation by small molecules, qHTS assay (AID 1346983); conditions: rPXR luciferase reporter cells, One-Glo luminescence, 24 h; max activation: stronger effect = higher value; further: nearly all actives have a fitted effect of over 20% in size
Sequence of Nuclear receptor subfamily 1 group I member 2 (Rattus norvegicus) (Q9R1A7 whole entry, looked up): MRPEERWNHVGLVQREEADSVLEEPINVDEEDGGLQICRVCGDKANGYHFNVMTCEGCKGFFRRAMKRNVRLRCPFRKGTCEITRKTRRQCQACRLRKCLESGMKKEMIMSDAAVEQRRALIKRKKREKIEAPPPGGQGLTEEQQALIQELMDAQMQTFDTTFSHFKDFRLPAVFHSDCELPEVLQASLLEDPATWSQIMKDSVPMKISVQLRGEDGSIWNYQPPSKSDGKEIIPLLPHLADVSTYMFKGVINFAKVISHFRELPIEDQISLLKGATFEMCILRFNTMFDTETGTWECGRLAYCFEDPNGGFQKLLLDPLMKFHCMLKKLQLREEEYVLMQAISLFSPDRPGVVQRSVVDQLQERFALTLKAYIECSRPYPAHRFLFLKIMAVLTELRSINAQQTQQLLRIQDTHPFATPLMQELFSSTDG
How it was run: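 Luminescent readout (One-Glo luciferase, 30 min room temperature) followed 24 hr compound treatment at 37 C of rPXR cells plated 2,000 per well and preincubated 5hr; qHTS format with compounds delivered in DMSO.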

[20] = target: Nuclear receptor subfamily 1 group I member 2 (Homo sapiens) (UniProt O75469); test: Human pregnane X receptor (PXR) activation by small molecules, qHTS assay (AID 1346985); further: nearly all actives have a fitted effect of over 40% in size
How it was run: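 DPX-2 cells (HepG2 co-transfected with a PXR response element and a CYP3A4-promoter luciferase construct) were seeded at 2,000 per well, rested 5 hr at 37C, then exposed to DMSO-dissolved compounds for 24 hr. Activation was read as luciferase luminescence.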

Structure (SMILES) | Potency [1] | Potency [2] | Potency [3] | Potency [4] | Potency [5] | Potency [6] | outcome [7] | outcome [8] | Potency [9] | Potency [10] | Potency [11] | Potency [12] | outcome [13] | Potency [14] | Potency [15] | Potency [16] | Potency [17] | Potency [18] | max activation [19] | Potency [20]
CC(C)(C)NCC(O)c1ccc(O)c(CO)c1 (stereo unspecified) | inactive | inactive | inactive | inactive | inactive | inactive | inactive | inactive | inactive | inactive | inactive | inactive | inactive | inactive | inactive | inactive | inactive | inactive |  | 
COCCOCCOC | inactive | inactive | inactive | inactive | inactive | inactive | inactive | inactive | inactive | inactive | inactive | inactive | inactive | inactive | 61.3 µM (active) and inactive | inactive | inactive | inactive |  | 
NC(=O)OCC(COC(N)=O)c1ccccc1 | inactive | inactive | inactive | inactive | inactive | inactive | inactive | inactive | inactive | inactive | inactive | inactive | inactive | inactive | inactive | inactive | inactive and 34.7 µM (active) | inactive |  | 
COC(=O)c1ccc(O)cc1 | inactive | inactive | inactive | inactive | inactive | inactive | inactive | inactive | inactive | inactive | inactive | inactive | inactive | inactive | inactive | inactive | inactive | inactive | -1.51% (inactive) | inactive
CCn1cc(C(=O)O)c(=O)c2ccc(C)nc21 | inactive | inactive | inactive | inactive | inactive | inactive | inactive | inactive | inactive | inactive | inactive | inactive | inactive | inactive | inactive | inactive |  |  |  | 
COc1cc(O)c(C(=O)c2ccccc2)cc1S(=O)(=O)O | inactive | inactive | inactive | inactive | inactive | inactive | inactive | inactive | inactive | inactive | inactive | inactive and 13.3 µM (active) | inactive | inactive | inactive | inactive | 78.8 µM (active) and inactive | inactive | -1.72% (inactive) | inactive
COC(=O)C1CCC(C(=O)OC)CC1 (stereo unspecified) | inactive | inactive | inactive | inactive | inactive | inactive | inactive | inactive | inactive | inactive | inactive | inactive | inactive | inactive | inactive | inactive | inactive | inactive |  | 
C1CNCCN1 | inactive | inactive | inactive | inactive | inactive | inactive | inactive | inactive | inactive | inactive | inactive | 44.6 µM (active) and inactive | inactive | inactive | inactive | 32.6 µM (active) and inactive and 2.03 µM (active) | 82 µM (active) and inactive and 72.1 µM (active) | inactive |  | 
CC1=C(/C=C/C(C)=C/C=C/C(C)=C/C(=O)O)C(C)(C)CCC1 | inactive | inactive | inactive | inactive | inactive | inactive | inactive | inactive | inactive | inactive | inactive | 68.5 µM (active) and inactive | inactive | inactive | 54.5 µM (active) and 61.1 µM (active) and 33.5 µM (active) | inactive | 20 µM (active) and 35.5 µM (active) | 71.1 µM (active) and 39.9 µM (active) and 34.7 µM (active) |  | 
CC(=O)/C=C/C1=C(C)CCCC1(C)C | inactive | inactive | inactive | inactive | inactive | inactive | inactive | inactive | inactive | inactive | inactive | inactive | inactive | inactive | 55.5 µM (active) and 17.2 µM (active) and 21.7 µM (active) | inactive | 40.7 µM (active) and 39.9 µM (active) and 71 µM (active) |  |  | 
C=C(C)C(N)=O | inactive | inactive | inactive | inactive | inactive | inactive | inactive | inactive | inactive | inactive | inactive | inactive | inactive | inactive | inactive | inactive | inactive |  |  | 
O=C(O)CN(CC(=O)O)CC(=O)O | inactive | inactive | inactive | inactive | inactive | inactive | inactive | inactive | inactive | inactive | inactive | inactive | inactive | inactive | inactive | inactive | 36.1 µM (active) and inactive | inactive |  | 
